Data on 9 molecules can be found in PubChem BioAssay (NCI).

Assay in all cases: NCI-60 one-dose screen, 48 h (100 = growth as untreated, 0 = no growth, -100 = all killed)
Holding throughout (conditions): 10 µM unless noted

The test system of assay [1] is RPMI-8226 leukemia.
Assay [2] deals with OVCAR-8 ovarian.
The subject of assay [3] is OVCAR-5 ovarian.
Assay [4] deals with OVCAR-4 ovarian.
Assay [5] relates to SK-OV-3 ovarian.
For assay [6], the system named is IGROV1 ovarian.
In assay [7] the test system is OVCAR-3 ovarian.
Assay [8] has as its system HS 578T breast.
Assay [9] relates to NCI/ADR-RES ovarian.
For assay [10], the system named is T-47D breast.
Assay [11] deals with BT-549 breast.
The test system of assay [12] is MDA-MB-435 melanoma.
Assay [13] concerns SW-620 colon.
Assay [14] relates to MCF7 breast.
The subject of assay [15] is HCT-116 colon.
Assay [16] has as its system HCC-2998 colon.
In assay [17] the test system is KM12 colon.

About 83,000 compounds went through this panel and 20% of them were active in at least one assay; those are over-represented in the sample as a whole.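 Results are percent growth after 48 hours of single-concentration exposure. 100 means growth as in untreated cells, lower positive values show inhibition; negative values down to -100 show cell death.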 Unmarked numbers belong to inactive results. Active and inactive are the calls of the source. Rule for the calls: active = growth percent below 10; inactive = the rest.

Take `Cc1ccc(-c2nc3c(c(-c4ccccc4)nn3-c3ccccc3)c(-c3ccc(O)cc3)c2C#N)cc1`: the growth in assay [1] is 21.4%; in assay [2], 69%; in assay [3] it was 104%; in [4], 82.2%; in assay [5], 92.6%; in assay [6] it was 82.6%. The growth is 64.5% in [7]; 24% in [8]; 81.4% in assay [9]; 61.2% in [10]; 76.8% in [11]; 64.5% in assay [12]. The growth in assay [13] is 62.8%; in [14] it was 26.4%; in assay [15], 42.4%; in assay [16], 95.3%; in assay [17], 55.9%.
In the case of `COc1ccc2c(c1)nc(NNC(=O)c1cnccn1)c1cccn12`, the growth in assay [1] was 23.5%; in assay [2], 24.1%; in [3] it was 42.3%; in assay [4], 17.5%; in assay [5] it was 26.5%; in assay [6], 16.3%. Also, the growth in assay [7] was 15.3%; in assay [8] it was 78.2%; in [9], 9.97% (active); in [10], 22.4%; in [11] it was 37.9%; in [12], 33.7%. Besides, the growth in assay [13] was 29.6%; in assay [14], 10.7%; in [15], 20.3%; in assay [16] it was 49.7%; in [17], 24.8%.
`CCN(CC)S(=O)(=O)c1ccc(NC(=O)CSc2nnc(C)n2-c2ccccc2)cc1`: the growth in assay [1] is 103%; in assay [2], 102%; in assay [3], 95.4%; in assay [4], 102%; in assay [5] it was 105%; in [6], -1.42% (active). In addition, the growth in assay [7] is 116%; in assay [8], 95.5%; in [9], 99.2%; in [10], 106%; in assay [11], 117%; in assay [12] it was 99.2%. Moreover, the growth in assay [13] is 105%; in assay [14], 113%; in assay [15], 102%; in assay [16] it was 109%; in assay [17], 104%.
In the case of `COc1ccc(N2C(=O)C(Oc3ccccc3)C2c2ccc(C)cc2)cc1` (stereo not drawn), the growth in assay [1] was 106%; in assay [2], 91.8%; in assay [3], 100%; in assay [4] it was 93.4%; in [5] it was 106%; in [6], 102%. The growth is 112% in [7]; 94% in assay [8]; 101% in [9]; 96.9% in [10]; 99.3% in [11]; 98.7% in [12]. Besides, the growth was 94.8% in assay [13]; 96.3% in assay [14]; 95.5% in assay [15]; 97.7% in assay [16]; 96.2% in [17].
As to `COc1ccc(C(=O)/C=C/c2sc(Cl)nc2Cl)cc1`, the growth in [1] is -25.4% (active); in assay [2], 22.9%; in assay [3] it was 47.1%; in assay [4] it was 42.2%; in [5] it was 39%; in assay [6], 11.1%. For the same molecule, the growth is -3.81% (active) in assay [7]; 58.5% in [8]; 1.37% (active) in [9]; 59% in assay [10]; -4.31% (active) in [11]; 15.7% in assay [12]. Further, the growth was 18.6% in assay [13]; -7.05% (active) in [14]; 17.7% in [15]; -36% (active) in [16]; 39% in assay [17].
As to `CSc1ncccc1C(=O)OCC(=O)Nc1oc(C)c2c(C)n[nH]c(=O)c12`, the growth is 72.8% in assay [1]; 98.6% in assay [2]; 94.3% in assay [3]; 104% in [4]; 96% in assay [5]; -4.78% (active) in assay [6]. The growth was 106% in [7]; 104% in [8]; 102% in [9]; 103% in assay [10]; 99.1% in assay [11]; 107% in assay [12]. For the same molecule, the growth in assay [13] was 105%; in assay [14], 84%; in assay [15] it was 109%; in [16], 113%; in assay [17], 103%.
As to `Cc1nc2ccccc2c(/C=C/c2ccccc2)c1C(=O)/C=C/c1ccc(C(F)(F)F)cc1`, the growth was -29.1% (active) in assay [1]; 10.3% in assay [2]; -34.6% (active) in assay [3]; -42.8% (active) in assay [4]; 7.69% (active) in assay [5]; -72.4% (active) in assay [6]. In addition, the growth in assay [7] is -86.5% (active); in assay [8], -10.9% (active); in assay [9] it was -1.24% (active); in assay [10], -14.6% (active); in assay [11] it was -25.6% (active); in assay [12], -82.6% (active). In addition, the growth in assay [13] is -32.9% (active); in assay [14] it was -9.44% (active); in [15] it was -64.5% (active); in assay [16], -70.5% (active); in [17], -58.9% (active).
As for `COc1ccc(-c2c(C(=O)NS(C)(=O)=O)n(Cc3cccc(C(F)(F)F)c3)c3ccccc23)cc1`, the growth in [1] was 81.2%; in assay [2] it was 82.1%; in assay [3], 106%; in assay [4] it was 96.1%; in assay [5], 97.2%; in assay [6], 90.7%. The growth in assay [7] was 88.5%; in assay [8] it was 86.5%; in assay [9], 94.4%; in assay [10], 87.7%; in assay [11], 92.3%; in assay [12], 97.3%. Also, the growth in assay [13] is 95.4%; in assay [14], 91.4%; in [15], 84.5%; in assay [16], 108%; in [17], 92.8%.
Take `CN1CCN(c2ccc(-c3ccc4ncc(C#N)c(Nc5ccc(F)c(Cl)c5)c4c3)cc2)CC1`: the growth in [1] is 4.87% (active); in assay [2], 47.9%; in assay [3], 57.6%; in assay [4], 46.8%; in assay [5] it was 27%; in [6], 11.4%. Also, the growth in assay [7] is 59.8%; in assay [8], 43.3%; in assay [9], 50.5%; in [10], 60.7%; in assay [11], 63.3%; in [12], 21.6%. The growth was 21.5% in assay [13]; 51.4% in [14]; 18.2% in assay [15]; 48.6% in assay [16]; 57.2% in assay [17].
